Assay outcomes deposited in PubChem by National Center for Advancing Translational Sciences (NCATS).
MCF10A rereplic = DNA re-replication induction in MCF 10a cells | MCF 10A DNA re-replication, Hoechst nuclear intensity, 48 h | Potency, µM (top dose mostly 46.1 µM), without a hit: at the top dose activity, positive = re-replication, most hits filed as activators | 2.9% of 350,000 active; also: potency is read from the fitted curve at half-maximal effect; % of control where 0% means no effect; nearly all actives have a fitted effect of over 50% in size
IL1B secr inh = blocks inflammasome-driven IL-1 beta release; THP-1 LPS/ATP IL-1B secretion, AlphaLISA, 16 h; active compounds read low; activity change, % at 57.5 µM; 4.7% of 360,000 active; in the data active = activity change below about -50%; inconclusive = mostly about -30% to -49%; also: % is scaled to controls: 0 for no effect and ±100 for the full control effect
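THP-1 cells pretreated 1 hr with compounds (up to 57.5 uM final), then stimulated with LPS (250 ng/mL final) plus ATP (1.25 mM final); secreted IL-1B measured by AlphaLISA after 16 hr, decreased signal indicating inhibition.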
DT40 TDP1 CPT = DT40-hTDP1 cell growth loss with CPT; chicken DT40 Tdp1-/-;hTDP1 cells + 20 nM CPT, ATP luminescence, 48 h; Potency, µM (doses to about 46.2 µM), inactives show at the highest dose activity change, negative = growth inhibition, hits mostly inhibitors; 12% of 420,000 active; also: potency is read from the fitted curve at half-maximal effect; % is scaled to controls: 0 for no effect and ±100 for the full control effect; nearly all actives have a fitted effect of over 55% in size
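Cell growth measured by CellTiter-Glo luminescence after a minimum 48 h, 37 C compound exposure with 20 nM CPT in Tdp1-knockout DT40 cells stably expressing hTDP1, seeded 400/well; qHTS titration format.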
BCR signal inh = blocks chronic active B-cell receptor signaling; 0.05% of 340,000 active; ABC-DLBCL IkBa-CBG/CBR reporter, luminescence ratio, 4 h; Potency, µM (top dose mostly 46.1 µM), inactives show top-dose activity change, negative = inhibition, most hits filed as inhibitors; active = well fitted inhibition curve with a large enough effect in the signal ratio, with a control signal flat, not every such curve was filed as active; inconclusive = small, poorly fitted or top-dose-only effect, or effect the other way, or a change in a side signal; the % refers to the signal ratio;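 also: potency is read from the fitted curve at half-maximal effect; plate controls were basal doxycycline-induced cells for no effect and cells given 10 µM MG132 for full effect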
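Cell line TMD8 (human ABC DLBCL), stably expressing tet-inducible CBG68-IkBa fusion and CBR; IMDM/0.5% FBS; cpd up to 46 uM; dox induction, 4 h, 37C/5% CO2; dual luminescence; green/red ratio; MG132 control.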
SW480 rereplic = DNA re-replication induction in SW480 cells; SW480 DNA re-replication, Hoechst DNA content imaging, 48 h; 1.8% of 340,000 active; Potency, µM (doses to about 46.1 µM), inactives show at the highest dose re-replication activation, hits mostly activators; also: potency is read from the fitted curve at half-maximal effect; % of control where 0% means no effect; nearly all actives have a fitted effect of over 55% in size
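Image-based DNA-content assay: after two days of treatment, nuclei were labelled with the DNA dye Hoechst and imaged, and hits were compounds raising the count of nuclei showing high fluorescence intensity.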
DT40 TDP1 no CPT = qHTS for Inhibitors of human tyrosyl-DNA phosphodiesterase 1 (TDP1): qHTS in cells in absence of CPT; Potency, µM (highest dose often 46.2 µM), without a hit: at the highest dose activity change, negative = growth inhibition, most hits filed as inhibitors; 15% of 420,000 active; DT40 Tdp1-/- hTDP1 cells, no CPT, ATP luminescence, 48 h; AID 686978, 2013; also: potency is read from the fitted curve at half-maximal effect; % is scaled to controls: 0 for no effect and ±100 for the full control effect; nearly all actives have a fitted effect of over 55% in size
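Compound effects on proliferation are scored in DT40 Tdp1-/-;hTDP1 cells in the absence of CPT. ATP levels (CellTiter-Glo luminescence) are recorded after a ≥48 hr, 37 °C incubation.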
Starred values were filed as active, the others as inactive; ? = inconclusive; . = no result shown; [ ] = remark or other dose. In the library only some 19% were active in any assay of this set; here they are far more common. Unless noted, calls follow the shape of the dose curve; as a rule, active = well fitted curve in the direction sought with a large enough effect; inconclusive = small, poorly fitted or top-dose-only effect, or another doubt; inactive = no such curve, though single readings can be large; an effect the other way counts as inactive or inconclusive.

SMILES	MCF10A rereplic	IL1B secr inh	DT40 TDP1 CPT	BCR signal inh	SW480 rereplic	DT40 TDP1 no CPT
C[C@@H]1[C@H](c2ccccc2)OCCS(=O)(=O)N1Cc1ccccc1	.	.	-7.2%	.	.	-6.6%
Cc1ccccc1C(=O)Nc1cccc(OCc2cc(=O)n3c(C)csc3n2)c1	.	.	-1.9%	.	.	-13.1%
COCC(C)n1c(C)cc(C(=O)COC(=O)c2n[nH]c3ccccc23)c1C (configuration not stated)	-0.2%	?	?	-0.3%	2.2%	25.9µM*
Cc1ccc(CSc2nc3c(c(=O)[nH]2)CCC3)cc1	?	20.5	-7.0%	-17.7%	0.7%	-3.6%
COc1nc(OC)nc(N2CCC(C(=O)NCC3CCCCC3)CC2)n1	1.3%	0.9	-28.9%	3.1%	-15.4%	?
C=CCNc1nc(NCCOC)c2sc(-c3ccccc3)cc2n1	.	-112.9*	?	.	.	13µM*
O=[N+]([O-])c1ccc(N2CCN(CCOc3nonc3-c3ccccc3)CC2)c(Cl)c1	-22.6%	-4.5	29.1µM*	-10.3%	-2.5%	?
COC(=O)C1CCCCN1Cc1ccc2c(c1)CN(C(=O)c1ccc(C)s1)CCO2 (configuration not stated)	.	.	2.6%[9.04 µM]	.	.	-24.7%
Cc1ccc(CNCCC2=CCCCC2)cc1	21.1%	-69.5*	?	1.6%	?	23.1µM*
CCc1ccccc1NC(=O)CCC(=O)N1CCN(C(C)=O)CC1	.	27.0	-2.9%	.	.	6.1%
Nc1ccc(S(=O)(=O)c2ccc(N3CCOCC3)c(N)c2)cc1	.	?	-22.6%	.	.	20.6µM*
COc1cccc(Cl)c1NC(=O)N1CCN(c2ccnc3cc(Cl)ccc23)CC1	-0.6%	-1.2	?	?	-24.9%	23.1µM*
CC(=O)Nc1cnc(-c2cc(C)c(O)c(C)c2)cn1	.	1.5	?	.	.	-23.5%
NS(=O)(=O)c1ccc(N2N=C(c3ccccc3)CC2c2ccccc2Cl)cc1 (configuration not stated)	3.26µM*	-24.7	-8.2%	?	4.61µM*	-23.0%
COc1ccc(N2CCN(C(CNS(=O)(=O)c3c(C)cc(C)cc3C)c3ccco3)CC2)cc1 (configuration not stated)	.	.	?	12.0%	.	25.9µM*
CO/N=C(/C(=O)N[C@@H]1C(=O)N2C(C(=O)[O-])=C(C[n+]3ccn4ncccc43)CS[C@H]12)c1nsc(N)n1	.	.	6.2%	.	.	-13.6%
Cc1cc(C(=O)CCC(=O)N(C)CC2COc3ccccc3O2)c(C)s1 (configuration not stated)	.	18.0	?	.	.	?
COc1ccc(OC)c(NC(=O)Nc2cccc(OCc3cc(=O)n4cc(C)ccc4n3)c2)c1	.	.	8.2µM*	.	.	18.4µM*
CC(C)(C)C(=O)CN1C(=O)NC2(CCCc3ccccc32)C1=O (configuration not stated)	-1.0%	20.7	3.1%	5.2%	-10.8%	22.0%
CCCC(c1nnnn1Cc1ccc(OC)cc1)N1CCN(c2ccccc2OC)CC1 (configuration not stated)	?	8.3	?	-8.2%	21.5%	20.6µM*
CCc1ccc(S(=O)(=O)N2CCN(c3ncccn3)CC2)cc1	-10.0%	?	-18.1%	2.4%	-5.1%	-21.9%
Cc1cc(C)c(S(=O)(=O)N2CCN(S(=O)(=O)N3CCOCC3)CC2)c(C)c1	0.8%	9.4	5.1%	-12.2%	-5.7%	-25.0%
C=CCNc1nc(NCc2ccc(N(C)C)cc2)c2sc(-c3ccccc3)cc2n1	.	-24.2	6.51µM*	.	.	5.8µM*
